# From PubChem BioAssay (NCATS)
# Results filed as inconclusive are left out. A call without a number means that no potency is given here. A number with no mark means an inactive call. The source made the active and inactive calls. Calls come from the whole dose curve; as a rule, active = well fitted cell-killing curve with a large enough effect; inconclusive = small, poorly fitted or top-dose-only effect, or effect the other way; inactive = flat fitted curve, though single readings scatter.
# Test system: Hek293T
# Assay: Primary qHTS to identify gynecologic anti-cancer compounds using libraries of approved drugs and bioactive compounds (AID 1345084); note: nearly all actives have a fitted effect of over 55% in size
# Conditions: Gynecologic cancer cell panel viability, ATPlite luminescence, 48 h, control line for the selectivity index; series mostly up to 57.5 µM
# How it was run: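 Five-concentration response, 48 h; readout is ATP-driven luciferase luminescence.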
Compound,Potency,"activity change, negative = cytotoxicity"
C/C(=C\CCC1(C)C2CCC(C2)C1(C)O)C(=O)O (centres undefined),inactive,–
CC(=O)O[C@@H]1c2c3c(cc(O)c2C(=O)O[C@@H]1C)O[C@@]1(C)[C@@H](O)C[C@H]2C(C)(C)C(=O)C=C[C@]2(C)[C@@H]1C3,inactive,–
COc1ccccc1Oc1ccc(N(Cc2cccnc2)S(=O)(=O)CC(F)(F)F)cc1,inactive,–
CC(C)C(NC(=O)c1ccc2ccccc2n1)C(=O)NC(CC(=O)O)C(=O)COc1c(F)cccc1F (centres undefined),inactive,–
CC(C)=CCC[C@](C)(O)[C@H]1CC[C@]2(C)[C@@H]1[C@H](O)CC1[C@@]3(C)CC[C@H](O)C(C)(C)C3[C@@H](O[C@@H]3O[C@H](CO)[C@@H](O)[C@H](O)[C@H]3O[C@@H]3OC[C@@H](O)[C@H](O)[C@H]3O)C[C@]12C (some centres undefined),inactive,–
C=CC[C@]12C[C@@H](OC)C(=O)C(OC)=C1O[C@@H](c1cc(OC)c3c(c1)OCO3)[C@@H]2C,inactive,–
CC(C)O[C@@H]1O[C@H](CO)[C@@H](O)[C@H](O)[C@H]1O,inactive,–
C[C@@H]1CN(Cc2ncccn2)C[C@H]1c1nc2c(cnn2C2CCOCC2)c(=O)[nH]1,inactive,–
CN[C@H](CC(C)C)C(=O)N[C@H]1C(=O)N[C@@H](CC(N)=O)C(=O)N[C@H]2C(=O)N[C@H]3C(=O)N[C@H](C(=O)N[C@H](C(=O)O)c4cc(O)cc(O)c4-c4cc3ccc4O)[C@H](O[C@H]3C[C@](C)(N)[C@@H](O)[C@H](C)O3)c3ccc(c(Cl)c3)Oc3cc2cc(c3O[C@@H]2O[C@H](CO)[C@@H](O)[C@H](O)[C@H]2O[C@H]2C[C@](C)(NCc3ccc(-c4ccc(Cl)cc4)cc3)[C@@H](O)[C@H](C)O2)Oc2ccc(cc2Cl)[C@H]1O,inactive,–
C=C1CC[C@H]2[C@@](C)(CCC(O)[C@@]2(C)CO)[C@@H]1CCC1=CCOC1=O (some centres undefined),inactive,–
CC1CCC2(C=O)C(CO)=CCCC2C1(C)CC(=O)O (centres undefined),inactive,–
C=CC1(C)C=C2CCC3C(C)(C)C(O[C@@H]4O[C@@H](CO)[C@H](O)[C@H]4O)CCC3(C)C2CC1O[C@@H]1O[C@H](C)[C@H](O)[C@H](O)[C@H]1O (some centres undefined),inactive,–
C/C(=C\CC[C@@H](C)[C@H]1CC(O)[C@@]2(C)C3CC[C@H]4C(C)(C)[C@@H](OC5OCC(O)C(O)C5OC5OC(CO)C(O)C(O)C5O)CC[C@@]45C[C@@]35CC(O)[C@]12C)C(=O)O (some centres undefined),inactive,–
CC(C)(C)NCCCNC(=O)c1cccc(Br)c1,inactive,–
CC(=O)OC1C[C@]2(C)C(O)CC(C)=C[C@H](OC(=O)c3ccc(O)cc3)C2[C@]1(O)C(C)C (some centres undefined),inactive,–
C=C1CC[C@@H]2[C@](C)(CO[C@@H]3O[C@H](CO)[C@@H](O)[C@H](O)[C@H]3O)[C@H](O)CC[C@@]2(C)[C@@H]1C/C=C1/C(=O)OC[C@H]1O,inactive,–
COC(=O)/C=C/C12COC(C)(C)C1C(O)C(OC(C)=O)C1(C)C2CCC2(C)C(c3ccoc3)OC(=O)C3OC321 (centres undefined),inactive,–
CC1CC(=O)C2=C(CCC3(O)C(O)c4c(O)cccc4C(=O)C23O)C1 (centres undefined),inactive,–
COC(=O)c1ccccc1O[C@@H]1O[C@H](CO)[C@@H](O)[C@H](O)[C@H]1O[C@@H]1O[C@@H](C)[C@H](O)[C@@H](O)[C@H]1O,inactive,–
CCc1ccc(Cc2ccc3c(c2)[C@]2(OC3)O[C@H](CO)[C@@H](O)[C@H](O)[C@H]2O)cc1,inactive,–

Compound,Potency,"activity change, negative = cytotoxicity"
OC[C@H]1O[C@@H](Oc2ccccc2)[C@H](O)[C@@H](O)[C@@H]1O,inactive,–
COc1cc2c(cc1OC)CC(=O)N(CCCNC[C@H]1Cc3cc(OC)c(OC)cc31)CC2,inactive,–
COc1cc(O)c([C@@H](CC(=O)N2CC(C)CC(C)C2)c2ccc3c(c2)OCO3)c(OC)c1 (some centres undefined),inactive,–
C=CC/C=C\C/C=C\CCCCCCCc1cccc(O)c1C(=O)O,inactive,–
Cc1ccc(-c2ccc3c(ccc4sc5c(c43)NC[C@@H](C)NC5=O)n2)cn1,inactive,–
C[C@@H]1C(=O)OC[C@H]2C(C(=O)O)=C[C@@H]3CC(C)(C)C[C@]312,inactive,–
C[C@H]1CC(=O)Nc2cccc(-c3cnn(C(C)(C)C)c3)c2N1,inactive,–
COC(=O)C(C)C1CCC2(C)C(=O)C=CC(C)(O)C2C1O (centres undefined),inactive,–
CC(=O)O[C@@H]1[C@@H](OC(=O)/C=C/c2ccccc2)[C@@H](OC(C)=O)[C@H](O[C@H]2[C@@H]3C=CO[C@@H](O[C@@H]4O[C@H](CO)[C@@H](O)[C@H](O)[C@H]4O)[C@@H]3[C@@]3(CO)O[C@@H]23)O[C@H]1C,inactive,–
COc1cccc(C(=O)N2CCN(C(=O)COc3cccc(C)c3)CC2)c1OC,inactive,–
C=C[C@H]1C(O[C@@H]2O[C@H](CO)[C@@H](O)[C@H](O)[C@H]2O)OC=C2C(=O)N3CCc4c([nH]c5ccccc45)[C@H]3C[C@H]21 (some centres undefined),inactive,–
C/C=C(/COC(=O)/C(C)=C/C)C(=O)OC(CC)c1ccc(OC)c(OC)c1 (centres undefined),inactive,–
C=C1[C@H](OC(C)=O)[C@H]2[C@@H](OC(C)=O)[C@](C)(OC(C)=O)C[C@]2(OC(C)=O)C(=O)[C@H](C)/C=C/C(C)(C)C(=O)[C@H](OC(=O)C(C)C)[C@H]1OC(C)=O,inactive,–
C=CC(C)(C)C12C=C(OC)C(=O)N3C(C(C)C)C(=O)NC31N(OC)c1ccccc12 (centres undefined),inactive,–
C/C1=C\CC[C@]2(C)O[C@@H]2[C@H](O)[C@H](C(C)C)[C@H](OC(=O)/C=C/c2ccccc2)C1,inactive,–
c1ccc(N2CCN(CCc3nn[nH]n3)CC2)cc1,inactive,–
C=C1CC2C(C)(CCC(=O)O)C(C(C)(C)O)CCC2(C)C2C(=O)OC(C)(C(=O)OC)C(=O)C12C (centres undefined),inactive,–
CC(C)=CCCC1(C)C=Cc2c(c(C)cc3c2[nH]c2ccccc23)O1 (centres undefined),inactive,–
CC1(C)CC[C@]2(C(=O)O[C@@H]3O[C@H](CO[C@@H]4O[C@H](CO)[C@@H](O)[C@H](O)[C@H]4O[C@@H]4O[C@H](CO)[C@H](O)[C@H](O)[C@H]4O)[C@@H](O)[C@H](O[C@@H]4O[C@H](CO)[C@@H](O)[C@H](O)[C@H]4O)[C@H]3O)CC[C@]3(C)C(=CCC4[C@@]5(C)CC[C@H](O[C@@H]6OC[C@@H](O)[C@H](O)[C@H]6O)[C@@](C)(C(=O)O)C5CC[C@]43C)[C@@H]2C1 (some centres undefined),–,8.22% [at 6.55 µM]
